Laboratory results taken from article PMC4336329 (PLoS ONE, 2015).
Hit rate of the full screen: of about 310,000 compounds, about 14,000 (4.5%) showed an effect of 50% or more. The effect is printed as a negative number. Only a selection was taken, and strong results are over-represented in it overall.

target: human ether-à-go-go-related gene (hERG) potassium channel (human, UniProt Q12809); experiment: primary screen, population patch clamp on CHO cells stably expressing hERG; higher = less effect of the substance
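Also: peak tail current of the secondary pulse compared with the same well before compound.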

Chain of human ether-à-go-go-related gene (hERG) potassium channel (Q12809 whole entry, looked up): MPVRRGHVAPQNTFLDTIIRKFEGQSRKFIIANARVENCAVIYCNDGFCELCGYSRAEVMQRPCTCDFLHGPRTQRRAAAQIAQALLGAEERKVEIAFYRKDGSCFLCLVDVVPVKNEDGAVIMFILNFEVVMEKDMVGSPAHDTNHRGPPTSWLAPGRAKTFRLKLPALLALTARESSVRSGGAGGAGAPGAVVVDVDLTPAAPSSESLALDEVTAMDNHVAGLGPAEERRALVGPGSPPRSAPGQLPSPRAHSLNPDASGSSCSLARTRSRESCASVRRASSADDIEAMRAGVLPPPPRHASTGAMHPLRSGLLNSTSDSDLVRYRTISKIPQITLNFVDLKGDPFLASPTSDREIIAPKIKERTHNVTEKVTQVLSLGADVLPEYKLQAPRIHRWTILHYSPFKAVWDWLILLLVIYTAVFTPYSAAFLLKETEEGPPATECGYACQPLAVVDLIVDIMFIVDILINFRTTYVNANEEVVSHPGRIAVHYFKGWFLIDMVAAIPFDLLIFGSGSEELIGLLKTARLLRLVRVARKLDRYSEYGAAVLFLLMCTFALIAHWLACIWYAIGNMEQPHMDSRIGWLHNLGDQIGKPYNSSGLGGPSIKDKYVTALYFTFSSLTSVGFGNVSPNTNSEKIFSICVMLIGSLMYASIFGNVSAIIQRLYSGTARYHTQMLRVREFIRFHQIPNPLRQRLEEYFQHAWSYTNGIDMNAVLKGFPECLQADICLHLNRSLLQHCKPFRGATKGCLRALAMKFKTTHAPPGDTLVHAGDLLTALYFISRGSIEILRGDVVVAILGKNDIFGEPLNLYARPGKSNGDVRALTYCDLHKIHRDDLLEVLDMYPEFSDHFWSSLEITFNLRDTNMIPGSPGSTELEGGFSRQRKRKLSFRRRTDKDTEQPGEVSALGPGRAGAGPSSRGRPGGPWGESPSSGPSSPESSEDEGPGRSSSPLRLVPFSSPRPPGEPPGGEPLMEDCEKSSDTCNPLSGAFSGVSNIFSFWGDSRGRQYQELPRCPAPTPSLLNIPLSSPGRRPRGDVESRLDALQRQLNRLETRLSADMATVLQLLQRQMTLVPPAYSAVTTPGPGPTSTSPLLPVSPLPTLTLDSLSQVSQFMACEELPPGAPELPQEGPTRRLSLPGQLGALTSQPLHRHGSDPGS

`COc1ccc(C(=O)NC(Nc2ccc(C)cc2)C(Cl)(Cl)Cl)cc1` (centres unmarked) was tested. Which “hERG current change (%, negative = inhibition) at 10uM” value did it give?
Its value is -0.867%.

Which “hERG current change (%, negative = inhibition) at 10uM” value does the source give for `COc1ccc(O)c(CN2CCN(CCCc3ccccc3)C(CCO)C2)c1` (centres unmarked) here?
The value was -68.2%.

With `COc1cc2c(c(O)c1OC)-c1c(cc(OC)c(OC)c1OC)C[C@@H](C)[C@@H](C)C2` as the molecule, how does the “hERG current change (%, negative = inhibition) at 10uM” value read?
The value was -78.6%.

`C[C@]12CCC(=O)C=C1CCC1C2CC[C@@]2(C)C1CC[C@@]2(O)CC#N` (some centres unmarked) was tested. Which “hERG current change (%, negative = inhibition) at 10uM” value did it give?
The value was -59.8%.

For `S=C(Nc1ccccc1Cl)N(Cc1cccnc1)Cc1ccco1`, which “hERG current change (%, negative = inhibition) at 10uM” value is on record?
The value was -4.94%.

`COc1ccc(NC(=O)CN2CCCCCC2)cc1OC` was tested. Which “hERG current change (%, negative = inhibition) at 10uM” value did it give?
Its value is 3.79%.

For `C=CCNC(=O)CCCc1ccccc1`, which “hERG current change (%, negative = inhibition) at 10uM” value is on record?
The value was 7.65%.

`O=C(CCc1c[nH]c2ccccc12)N/N=C/c1ccc2c(c1)OCO2` was tested. Which “hERG current change (%, negative = inhibition) at 10uM” value did it give?
The value was 6.33%.

For `Nc1c(N2CCCC2)c2ccccc2oc1=O`, which “hERG current change (%, negative = inhibition) at 10uM” value is on record?
Its value is 2.82%.

For `CCS(=O)(=O)N1Cc2ccccc2CC1C(=O)Nc1cccc(C)c1` (centres unmarked), which “hERG current change (%, negative = inhibition) at 10uM” value is on record?
Its value is -4.95%.

`Cc1sc2ncnc(N/N=C/c3cccc(O)c3)c2c1C` was tested. Which “hERG current change (%, negative = inhibition) at 10uM” value did it give?
The value was -61.9%.

`Cc1c(NC(=O)Cn2cc([N+](=O)[O-])cn2)c(=O)n(-c2ccccc2)n1C` was tested. Which “hERG current change (%, negative = inhibition) at 10uM” value did it give?
Its value is 11.7%.

`CC(C)C(=O)Nc1ncc(Cc2ccc(Cl)cc2)s1` was tested. Which “hERG current change (%, negative = inhibition) at 10uM” value did it give?
Its value is 6.53%.

How did the “hERG current change (%, negative = inhibition) at 10uM” value turn out when `Cc1ccnc(Nc2nc3ccccc3s2)n1` was run?
The value was -4.71%.

For `CCN1CCN(C(c2ccc(F)cc2)c2nnnn2Cc2ccc3c(c2)OCO3)CC1.Cl` (centres unmarked), which “hERG current change (%, negative = inhibition) at 10uM” value is on record?
Its value is -44%.

For `CC(=O)c1ccc(N2CCN(c3ccc(S(=O)(=O)NCCN(C)C)cc3[N+](=O)[O-])CC2)cc1`, which “hERG current change (%, negative = inhibition) at 10uM” value is on record?
Its value is -23.2%.

For `COc1ccc2[nH]c3c(c2c1)CCNC3=O`, which “hERG current change (%, negative = inhibition) at 10uM” value is on record?
The value was 7.33%.

For `O=C(NNC(=S)Nc1ccccc1Cl)c1ccccc1`, which “hERG current change (%, negative = inhibition) at 10uM” value is on record?
Its value is 5.93%.

`COc1cccc(CN2CCN(C3CCN(c4ccccc4F)CC3)CC2CCO)c1` (centres unmarked) was tested. Which “hERG current change (%, negative = inhibition) at 10uM” value did it give?
The value was -74.9%.

Which “hERG current change (%, negative = inhibition) at 10uM” value does the source give for `CN(C)Cc1c(O)ccc2cc(-c3nc4ccccc4n3C)c(=O)oc12` here?
Its value is 10.2%.

Which “hERG current change (%, negative = inhibition) at 10uM” value does the source give for `CN(CC(=O)Nc1cccc(F)c1)C(=O)C1CC(=O)N(Cc2ccco2)C1` (centres unmarked) here?
Its value is -8%.

For `COc1ccc(Cn2nnnc2C(c2ccc(F)cc2)N2CCN(C3CCCC3)CC2)cc1` (centres unmarked), which “hERG current change (%, negative = inhibition) at 10uM” value is on record?
Its value is -52.6%.

`O=C1C2C3C=CC(C2C(=O)N1C1CCCCC1)C1C(=O)N(C2CCCCC2)C(=O)C31` (centres unmarked) was tested. Which “hERG current change (%, negative = inhibition) at 10uM” value did it give?
The value was 14.7%.

For `Cc1nn(-c2ccccc2)c2nc(=O)n(-c3ccccc3)cc12`, which “hERG current change (%, negative = inhibition) at 10uM” value is on record?
The value was -10.9%.

Which “hERG current change (%, negative = inhibition) at 10uM” value does the source give for `COc1ccc(N2CCN(C(=O)CN=C3NS(=O)(=O)C(c4ccc(C)cc4)=C3C)CC2)cc1` here?
Its value is -5.05%.

For `Cc1nc2ccccc2n1-c1nc(-c2ccco2)cc(C(F)(F)F)n1`, which “hERG current change (%, negative = inhibition) at 10uM” value is on record?
The value was 5.46%.

Which “hERG current change (%, negative = inhibition) at 10uM” value does the source give for `CN1C(=O)C(C)(C)c2cc(S(=O)(=O)N3CCN(c4ccccc4F)CC3)ccc21` here?
Its value is -3.03%.

`O=C(Nc1cc(S(=O)(=O)N2CCOCC2)ccc1N1CCCC1)c1ccc(F)cc1` was tested. Which “hERG current change (%, negative = inhibition) at 10uM” value did it give?
Its value is -82.3%.

`COc1ccc(C2(c3ccc(OC)cc3)NC(=O)N(CC(=O)Nc3ccc(OC(F)F)cc3)C2=O)cc1` was tested. Which “hERG current change (%, negative = inhibition) at 10uM” value did it give?
The value was -19.2%.

`CCOC(=O)C1CCN(C(=O)C2CCN(S(=O)(=O)N3CCCC3)CC2)CC1` was tested. Which “hERG current change (%, negative = inhibition) at 10uM” value did it give?
Its value is -64.9%.

For `O=C(COC(=O)Cc1ccc(Br)cc1)Nc1c(F)c(F)c(F)c(F)c1F`, which “hERG current change (%, negative = inhibition) at 10uM” value is on record?
The value was 13.4%.

For `CN(C)Cc1ccccc1Sc1ccc(Br)cc1`, which “hERG current change (%, negative = inhibition) at 10uM” value is on record?
Its value is -15.6%.

`O=C(COc1cccnc1[N+](=O)[O-])N1N=C(c2ccc(Cl)cc2)CC1c1ccco1` (centres unmarked) was tested. Which “hERG current change (%, negative = inhibition) at 10uM” value did it give?
The value was 16.9%.

With `COc1ccccc1NC(=S)NC(NC(=O)CC(C)C)C(Cl)(Cl)Cl` (centres unmarked) as the molecule, how does the “hERG current change (%, negative = inhibition) at 10uM” value read?
Its value is 22.2%.

How did the “hERG current change (%, negative = inhibition) at 10uM” value turn out when `C[C@@H]1CCC2[C@](C)(CO)[C@@H](O)CC[C@]2(C)[C@@]12CCC(CO)(CCO)O2` (some centres unmarked) was run?
Its value is 26.8%.

How did the “hERG current change (%, negative = inhibition) at 10uM” value turn out when `Cc1ccc(-c2noc(CN3CCCCC3)n2)cc1` was run?
Its value is 34.6%.

With `CCn1c(SCC(=O)Nc2ccc(F)cc2)nnc1C1CC1` as the molecule, how does the “hERG current change (%, negative = inhibition) at 10uM” value read?
The value was -0.652%.

`COc1ccc(C2=NN(C(=O)CSc3nnnn3C)C(c3ccco3)C2)cc1` (centres unmarked) was tested. Which “hERG current change (%, negative = inhibition) at 10uM” value did it give?
The value was 3.05%.

Which “hERG current change (%, negative = inhibition) at 10uM” value does the source give for `Cc1ccc(-n2nc3c(=O)n(C(C)C(=O)NCCC4=CCCCC4)nc(C)c3c2C)cc1` (centres unmarked) here?
Its value is -51.4%.

`COc1cc2c(C(=O)O)c(C)n(C)c2cc1Br` was tested. Which “hERG current change (%, negative = inhibition) at 10uM” value did it give?
Its value is 20.3%.

`O=C(NCC(c1cccnc1)N1CCN(c2ccc(F)cc2)CC1)c1ccc(F)cc1` (centres unmarked) was tested. Which “hERG current change (%, negative = inhibition) at 10uM” value did it give?
The value was -47.6%.

With `CCN1CCN(CCCN(Cc2ccco2)C(=S)Nc2cc(Cl)ccc2C)CC1` as the molecule, how does the “hERG current change (%, negative = inhibition) at 10uM” value read?
Its value is -61.9%.

For `CC(Oc1ccc2c3c(c(=O)oc2c1)CCCC3)C(=O)NCCCn1ccnc1` (centres unmarked), which “hERG current change (%, negative = inhibition) at 10uM” value is on record?
The value was -2.45%.

With `COc1cc(Cl)c(CN2CCCC(CO)(Cc3cccc(Cl)c3)C2)cc1OC` (centres unmarked) as the molecule, how does the “hERG current change (%, negative = inhibition) at 10uM” value read?
Its value is -45.6%.

Which “hERG current change (%, negative = inhibition) at 10uM” value does the source give for `COCc1c(C(=O)N2CCN(Cc3c(F)cccc3Cl)CC2)oc2ccccc12` here?
The value was -12.2%.

For `COc1ccc(NS(=O)(=O)c2cccc(NC(=O)C3=NN(c4ccccc4)C(=O)CC3)c2)cc1`, which “hERG current change (%, negative = inhibition) at 10uM” value is on record?
Its value is -35.1%.

How did the “hERG current change (%, negative = inhibition) at 10uM” value turn out when `CC1CCCCC1NC(=O)CCNC(=O)N1CC(=O)Nc2ccccc21` (centres unmarked) was run?
Its value is 10.5%.

For `O=C(OCC(=O)N1CCN(C(=O)c2ccco2)CC1)c1ccccc1NCCO`, which “hERG current change (%, negative = inhibition) at 10uM” value is on record?
The value was 12.6%.

For `CCOC(=O)c1c(C)[nH]c(C)c1C(=O)CSc1nnc(-c2ccco2)n1Cc1ccccc1`, which “hERG current change (%, negative = inhibition) at 10uM” value is on record?
The value was -19.3%.

With `Nc1c(C=C2C=CC(=O)C=C2)c(=O)nc2sc(CC(=O)N3CCCC3)nn12` as the molecule, how does the “hERG current change (%, negative = inhibition) at 10uM” value read?
Its value is 8.79%.

How did the “hERG current change (%, negative = inhibition) at 10uM” value turn out when `Cc1ccc([N+](=O)[O-])cc1NC(=O)CN1CCCCC1` was run?
The value was -11.7%.

`CCOc1ccccc1NC(=O)COC(=O)C(Cc1ccccc1)NC(=O)c1ccco1` (centres unmarked) was tested. Which “hERG current change (%, negative = inhibition) at 10uM” value did it give?
The value was -8.33%.

How did the “hERG current change (%, negative = inhibition) at 10uM” value turn out when `O=C(Nc1ccc(O)cc1)c1cc2n(n1)C(C(F)(F)F)CC(c1ccco1)N2` (centres unmarked) was run?
The value was -5.45%.

Which “hERG current change (%, negative = inhibition) at 10uM” value does the source give for `Cc1cccc(Cl)c1NC(=S)NCCc1ccccn1` here?
Its value is 11.9%.

For `CCc1ccc(OCC(=O)NNC(=O)c2cnccn2)c(Br)c1`, which “hERG current change (%, negative = inhibition) at 10uM” value is on record?
The value was -5.95%.

`CCN(c1ccccc1)S(=O)(=O)c1ccc(C(=O)NCC2(N(C)C)CCCCC2)cc1` was tested. Which “hERG current change (%, negative = inhibition) at 10uM” value did it give?
The value was -57.8%.

For `CCOc1ccc(C(=O)NC(=S)NCCCN2CCOCC2)cc1`, which “hERG current change (%, negative = inhibition) at 10uM” value is on record?
The value was -50.1%.

With `COc1ccccc1C(=O)NCCC(=O)N(C)CC(=O)Nc1ccc(C)cc1` as the molecule, how does the “hERG current change (%, negative = inhibition) at 10uM” value read?
Its value is 7.91%.

`CCOCc1cc(CN2CCCC(CNC(=O)c3ccco3)C2)ccc1OC` (centres unmarked) was tested. Which “hERG current change (%, negative = inhibition) at 10uM” value did it give?
The value was -48.3%.
